# Values joined by “and” are separate entries in the source; they are usually repeats but may differ in a detail not shown here. Equal values may be shown once. Results filed as inconclusive are left out. Where a call stands in place of a potency, no number is given. Active and inactive are the calls of the source. Unless noted, calls follow the shape of the dose curve; as a rule, active = well fitted curve in the direction sought with a large enough effect; inconclusive = small, poorly fitted or top-dose-only effect, or another doubt; inactive = no such curve, though single readings can be large; an effect the other way counts as inactive or inconclusive.
# Columns and labels:
# [1] = HTS Assay for Allosteric Antagonists of the Human D2 Dopamine Receptor: Hit Validation in HTRF (AID 624455);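 also: stable D1 dopamine receptor cell line scored for blocking the D1 response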
# Method in brief: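 First, antagonism was screened by calcium flux in a force-coupled, inducible Hek293 Trex D2 line challenged with EC80 dopamine. Hits then went into an HTRF assay in cells stably expressing D1, testing inhibition of the D1 response.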
# [2] = qHTS assay for small molecule agonists of the antioxidant response element (ARE) signaling pathway (AID 651741; active = well fitted activation curve with a large enough effect in the signal ratio; the % refers to the signal ratio; also: potency is read from the fitted curve at half-maximal effect)
# Method in brief: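 CellSensor ARE-bla HepG2 cells (2,000/well) carrying ARE-driven beta-lactamase, exposed 16 h at 37 C. LiveBLAzer B/G FRET substrate added for 2 h at room temperature; fluorescence intensity read.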
# [3] = Cytotoxicity counterscreen for NFkB agonists and antagonists (AID 624476); also: potency is read from the fitted curve at half-maximal effect
# [4] = qHTS Assay for Identification of Small Molecule Agonists for NFkB Signaling Pathway. (AID 624478);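 also: compounds tested together with TNF alpha at its EC50 of 10 pM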
# Method in brief: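 ME-180 cervical carcinoma, stable NFkB-RE beta-lactamase reporter; 1000 cells/well, overnight attachment; cpd + TNF alpha 10 pM final, 5 h 37 C; LiveBLAzer 2 h RT; FRET 460/530 nm, ex 405 nm.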
# [5] = qHTS Assay for Identification of Small Molecule Antagonists for NFkB Signaling Pathway. (AID 624479; calls by dose curve;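 also: pathway stimulated with TNF alpha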; also: potency is read from the fitted curve at half-maximal effect)
# [6] = Cell Proliferation Assay against the TMD8 Cell Line (AID 651645); details: TMD8 DLBCL cell line proliferation/viability; at 46.1 µM (top of the series) unless noted;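 also: cells exposed to compound for 48 h before reading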
# Method in brief: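 TMD8 ABC DLBCL cells, 500 per well in phenol red-free RPMI with 5% FBS, were treated with compound by pin transfer and incubated 48 hours at 37C, 5% CO2. Viability was read by CellTiter-Glo luminescence, normalised to DMSO (100%) and 9.2 uM bortezomib (0%).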
# [7] = Cell Proliferation Assay against the HBL1 Cell Line (AID 651646); details: HBL1 DLBCL cells; at 46.1 µM (top of the series) unless noted;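 also: cells exposed to compound for 48 h before reading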
# Method in brief: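 HBL1 ABC DLBCL cells, 500/well in RPMI with 5% FBS, treated for 48 h at 37C. Viability read by CellTiter-Glo luminescence, normalized to DMSO as 100% and 9.2 uM bortezomib as 0%.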
# [8] = Cell Proliferation Assay against the TMD8 Cell Line (Caspase readout at 16 hrs) (AID 651712); also: potency is read from the fitted curve at half-maximal effect
# Method in brief: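 TMD8 cells in RPMI with 5% FBS were treated with compound for 16 h at 37 C, then caspase 3/7 activation was read by Caspase-Glo luminescence. Percent activity was scaled to DMSO (0%) and 9.2 uM bortezomib final (100%).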
# [9] = Cell Proliferation Assay against the TMD8 Cell Line (Caspase readout at 8 hrs) (AID 651713); also: potency is read from the fitted curve at half-maximal effect
# Method in brief: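 Seed log-phase TMD8 cells, add compound by pin tool, incubate 8 h at 37C under 5% CO2, equilibrate to room temperature, add Caspase-Glo, wait 15 min, read luminescence; percent activity uses DMSO and 9.2 uM bortezomib controls.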
# [10] = target: Tumor susceptibility gene 101 protein (Homo sapiens) (UniProt Q99816); assay: qHTS Assay for Iinhibitors of HIV-1 Budding by Blocking the Interaction of PTAP/TSG101: Hit Validation (AID 651600); details: PTAP peptide/TSG101 UEV interaction, biochemical assay; also: potency is read from the fitted curve at half-maximal effect; nearly all actives have a fitted effect of over 70% in size
# Chain of Tumor susceptibility gene 101 protein (Homo sapiens) (Q99816 whole entry, looked up): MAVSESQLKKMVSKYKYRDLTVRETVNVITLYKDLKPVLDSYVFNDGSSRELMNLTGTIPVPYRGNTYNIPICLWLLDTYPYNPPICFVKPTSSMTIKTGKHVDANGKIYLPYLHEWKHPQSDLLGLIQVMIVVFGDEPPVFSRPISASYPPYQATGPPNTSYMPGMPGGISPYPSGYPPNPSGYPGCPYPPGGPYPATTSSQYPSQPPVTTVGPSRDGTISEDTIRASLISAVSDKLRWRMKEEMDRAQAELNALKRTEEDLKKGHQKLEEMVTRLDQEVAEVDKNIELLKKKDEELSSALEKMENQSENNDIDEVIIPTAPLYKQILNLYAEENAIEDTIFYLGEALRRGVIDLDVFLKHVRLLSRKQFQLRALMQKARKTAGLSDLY
# Source text: Stages of the HIV-1 replication cycle, specifically virus assembly and release, provide underexploited targets for the development of novel antiviral inhibitors. The late stages of HIV-1 replication are mediated by the Gag precursor protein, Pr55Gag. Expression of Pr55Gag is both necessary and sufficient for the production of virus-like particles from Gag-expressing cells. The Gag protein hijacks key host proteins involved in endocytic machinery of the host cell to promote endosomal processing and viral budding. The budding process requires a direct interaction between a […] (PTAP) motif in the p6 domain of Gag and the cellular endosomal sorting protein known as Tsg101. In this way, the Gag PTAP motif promotes the host cells to recruit viral particles to the plasma membrane where the new viral particles are released, effectively turning the host cells into viral factories. A fluorescence anisotropy assay has been developed to quantitatively measure the PTAP-Tsg101 interaction which can be used to screen for inhibitors of this interaction. […]
# Two uL of the Tsg101 binding domain in buffer (10 mM HEPES pH 7.5; 0.15 M NaCl, 0.01% Tween 20; 3 mM EDTA;0.1 mM TCEP) was dispensed into Greiner black MB 1536-well plates (final concentration 10 uM). […] Fluorescent polarization was determined using FITC excitation and polarized emission filters on a Perkin Elmer Viewlux. […]
compound,measurement,setting,value
Cn1c(=O)c2c(ncn2C)n(C)c1=O,Potency,[1],inactive
same,Potency,[2],inactive
CC(C)(Oc1ccc(C2CC2(Cl)Cl)cc1)C(=O)O (configuration not stated),Potency,[1],inactive
CN(C)C(=N)N=C(N)N,Potency,[3],inactive
same,outcome,[4],inactive
same,Potency,[5],inactive
same,viability (% of control),[6],131%
same,"viability, percent of control",[7],125%
same,Potency,[8],inactive
same,Potency,[9],inactive
OCCN(CCO)c1nc(N2CCCCC2)c2nc(N(CCO)CCO)nc(N3CCCCC3)c2n1,Potency,[1],inactive
same,Potency,[10],18.3 µM (active)
O=c1c(O)c(-c2ccc(O)c(O)c2)oc2cc(O)cc(O)c12,Potency,[1],inactive
same,Potency,[3],inactive
same,outcome,[4],inactive
Nc1ccn([C@H]2CC[C@@H](CO)O2)c(=O)n1,Potency,[1],inactive
same,Potency,[2],inactive
O=C(Nc1ccc([N+](=O)[O-])cc1Cl)c1cc(Cl)ccc1O,Potency,[1],inactive
same,Potency,[2],3.06 µM (active)
Cn1ccc2cc3c(cc21)CCN3C(=O)Nc1cccnc1,Potency,[1],inactive
same,Potency,[3],inactive
same,outcome,[4],inactive
same,Potency,[5],inactive
same,viability (% of control),[6],102%
same,"viability, percent of control",[7],88.1%
same,Potency,[8],inactive
same,Potency,[9],inactive
CCC1(c2ccccc2)C(=O)NCNC1=O,Potency,[1],inactive
same,Potency,[2],inactive
CC(C(=O)O)c1cccc(C(=O)c2ccccc2)c1 (configuration not stated),Potency,[1],inactive
CN1C2CCC1CC(OC(=O)C(CO)c1ccccc1)C2 (configuration not stated),Potency,[1],inactive
CC(C)Cc1ccc(C(C)C(=O)O)cc1 (configuration not stated),Potency,[1],inactive
same,Potency,[2],inactive
Cn1cnc2c1c(=O)[nH]c(=O)n2C,Potency,[1],inactive
same,Potency,[2],inactive
CS(=O)(=O)CCNCc1ccc(-c2ccc3ncnc(Nc4ccc(OCc5cccc(F)c5)c(Cl)c4)c3c2)o1,Potency,[3],23.5 µM (active)
same,outcome,[4],inactive
same,viability (% of control),[6],0.834%
same,"viability, percent of control",[7],3.03%
CN1CCC(=C2c3ccccc3CC(=O)c3sccc32)CC1,Potency,[1],inactive
COc1cc2c(c(OC)c1OC)-c1ccc(OC)c(=O)cc1[C@@H](NC(C)=O)CC2,Potency,[1],inactive
CC#C[C@]1(O)CC[C@H]2[C@@H]3CCC4=CC(=O)CCC4=C3[C@@H](c3ccc(N(C)C)cc3)C[C@@]21C,Potency,[1],inactive
same,Potency,[2],21.7 µM (active)
CC1(CN2CCC(n3c(=O)[nH]c4ccccc43)CC2)OCc2ccccc2-n2cccc21 (configuration not stated),outcome,[4],inactive
same,viability (% of control),[6],12.7%
same,"viability, percent of control",[7],6.74%
Cc1cn([C@H]2C=C[C@@H](CO)O2)c(=O)[nH]c1=O,Potency,[1],inactive
same,Potency,[2],inactive
CNCCCC12CCC(c3ccccc31)c1ccccc12,Potency,[1],inactive
Cc1ccccc1N1C(=O)c2cc(S(N)(=O)=O)c(Cl)cc2NC1C (configuration not stated),Potency,[1],inactive
COc1ccc2[nH]cc(CCNC(C)=O)c2c1,Potency,[1],inactive
same,Potency,[2],inactive
NS(=O)(=O)c1cc2c(cc1Cl)NCNS2(=O)=O,Potency,[1],inactive
same,Potency,[2],inactive
Clc1ccc(C(c2ccccc2Cl)C(Cl)Cl)cc1 (configuration not stated),Potency,[1],inactive
same,Potency,[2],66.8 µM (active)
O=c1c(-c2ccc(O)cc2)coc2cc(O)cc(O)c12,Potency,[1],inactive
same,Potency,[2],9.69 µM (active) and 13.3 µM (active)
CN(Cc1cnc2nc(N)nc(N)c2n1)c1ccc(C(=O)N[C@@H](CCC(=O)O)C(=O)O)cc1,Potency,[2],0.154 µM (active)
O=C(c1ccc(OCCN2CCCCC2)cc1)c1c(-c2ccc(O)cc2)sc2cc(O)ccc12,Potency,[1],inactive
Cn1c(=O)c2[nH]cnc2n(C)c1=O,Potency,[1],inactive
same,Potency,[2],inactive
CCOC(=O)C(C)(C)Oc1ccc(Cl)cc1,Potency,[1],inactive
same,Potency,[2],inactive
COc1ccc(CCN(C)CCCC(C#N)(c2ccc(OC)c(OC)c2)C(C)C)cc1OC (configuration not stated),Potency,[1],inactive
same,Potency,[3],inactive
same,outcome,[4],inactive
same,Potency,[5],inactive
CC[C@@]1(O)C(=O)OCc2c1cc1n(c2=O)Cc2cc3c(CN(C)C)c(O)ccc3nc2-1,Potency,[3],0.0235 µM (active)
same,outcome,[4],inactive
same,Potency,[5],5.95 µM (active)
same,Potency,[10],6.51 µM (active)
same,viability (% of control),[6],4.59%
same,"viability, percent of control",[7],33.6%
same,Potency,[8],0.0074 µM (active)
same,Potency,[9],1.48 µM (active)
Cc1ccc(-c2cc(C(F)(F)F)nn2-c2ccc(S(N)(=O)=O)cc2)cc1,outcome,[4],inactive
same,Potency,[5],43.2 µM (active)
same,viability (% of control),[6],57.7% [at 92.2 µM]
same,"viability, percent of control",[7],6.48% [at 92.2 µM]
same,Potency,[9],54 µM (active)
same,Potency,[2],66.8 µM (active)

# From PubChem BioAssay (NCATS)
